Among all 2,200 compounds or so, about 530 (24%) were called active. The list is a sample of the results. Results with a measured potency or affinity are listed apart. Values without a mark were called inactive.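 The calls were made as follows: active = inhibition above a set limit at one or more concentrations of the dose series; inactive = inhibition under that limit at every dose.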

The results in this text go back to PubChem BioAssay AID2401 (Southern Research Specialized Biocontainment Screening …, 2010).

The test is described as follows: S. Typhimurium nonspecific reporter signal inhibition – Salmonella Typhimurium, GFP fluorescence, counter-screen for PhoP regulon inhibitor project, dose response (AID 2401).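 Also: S. typhimurium with Mg-insensitive nmpC-GFP reporter grown at 10 µM Mg2+; drop in reporter fluorescence reflects general culture growth inhibition.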 The following applies: 4 h; series mostly up to 150 µM; inhibition: at the top concentration.
As usually defined, the inhibition is the drop in the measured response relative to a control, in per cent. In the case of `O=C(Cc1c[nH]c2ccccc12)N/N=C/c1ccc(F)cc1`, the “inhibition” value is -15.5%.
`NC(=O)CCc1c[nH]c2ccccc12`: the “inhibition” value was -21.9%.
With `CCc1nn2cc(C(=O)c3cc(Cl)ccc3O)cnc2c1-c1ccc(F)cc1` the figure was -4.45%; with `Cc1cc(C(=O)COC(=O)CNC(=O)c2ccco2)c(C)n1Cc1ccco1`, -20.9%; with `c1ccc(Nc2ccnc(Nc3ccccc3)n2)cc1`, 29.3%.
The figure for `Cc1[nH]c2ccccc2c1C(O)CN1CCN(c2cccc(C(F)(F)F)c2)CC1` (stereo not drawn) is -0.27%.
With `Brc1cccc(CNc2nc3ccccc3n2CCN2CCCCC2)c1` the figure was 4.39%.
Consider `CC(C)CCNC(=S)Nc1ccc([N+](=O)[O-])cc1`, for which the “inhibition” value is 2.69%.
The figure for `Cc1cc(C(=O)N/N=C/c2ccc[nH]2)no1` is -10.4%; for `CC1=CC(C)C2(CO)COC(c3ccccc3O)C1C2C` (stereo not drawn) it is -15.8%; for `CCOC(=O)c1sc(-c2ccc(C(F)(F)F)cc2)nc1O` it is 8.9%.
With `CC(Oc1ccc(Cl)cc1)c1ccnn1S(=O)(=O)c1ccccc1` (stereo not drawn) the figure was 0.01%; with `CC(=O)Nc1ccc(S(=O)(=O)N2CCC(n3cnc4cc(F)ccc43)CC2)cc1`, -27.3%; with `CCOC(=O)C1=C(C)N=c2s/c(=C\c3ccncc3)c(=O)n2C1c1ccc2c(c1)OCO2` (stereo not drawn), 26.9%.
The figure for `COc1ccc(C(=O)COc2nc(C)cc(C)c2C#N)cc1` is -5.05%; for `COc1ccc2nc(NC(=O)C3CCCN3S(=O)(=O)c3ccc(C)cc3)sc2c1` (stereo not drawn) it is -14.7%.
`Clc1ccc(Nc2ncnc3c2cnn3-c2ccccc2)cc1`: the “inhibition” value is -8.79%.
Regarding `COc1cc(CNc2ccc(CNc3ncn[nH]3)cc2)ccc1OCC(=O)NC(C)(C)C`, the “inhibition” value is -15.3%.
For `NC[C@@]12CCCC1C1CCC2C1` (stereo partly drawn), the “inhibition” value is -36.1%.
With `O=C(Oc1ccc[nH]c1=O)c1cc([N+](=O)[O-])cc([N+](=O)[O-])c1` the figure was 21.5%.
In the case of `CC(O)CNc1cc(N)c([N+](=O)[O-])cc1[N+](=O)[O-]` (stereo not drawn), the “inhibition” value was 14.5%.
The figure for `CC(NC(=O)C1(C)CC1(Br)Br)C(C)(C)C` (stereo not drawn) is -28.4%.
As to `Cc1cc(C(=O)N/N=C/c2cc(Br)cc(Br)c2OC(=O)c2ccccc2)n[nH]1`, the “inhibition” value is 2.66%.
With `Cc1cc2ncn(C3CC(=O)N(Cc4ccc(N5CCCC5=O)cc4)C3=O)c2cc1C` (stereo not drawn) the figure was -18.1%; with `O=C(CSc1nnc2n(C3CCCCC3)c(=O)c3ccccc3n12)OC1CCCCC1`, -4.67%; with `Cc1ccc2cc(C(=O)O)c(C)nc2c1`, 0.56%.
The figure for `Cc1ccccc1NC(=O)Nc1cccs1` is -3.85%.
With `Cc1ccc(S(=O)(=O)N2CCCC2C(=O)OCc2ccco2)cc1` (stereo not drawn) the figure was 3.11%.
Regarding `CCCOc1ccc(Cn2cnc3ccccc32)cc1`, the “inhibition” value is 8.82%.
With `Cc1cc(C)nc(NC(=O)Cc2cccs2)n1` the figure was 0.59%; with `Cc1c(C)n(Cc2ccccc2)c2ncnc(N)c12`, -3.49%.
With `O=C(NCc1cccnc1)c1cc2ccccc2oc1=O` the figure was -3.7%; with `CCn1cc(C(=O)NCc2ccncc2)c(=O)c2cc(F)c(N3CCN(C(=O)c4ccco4)CC3)cc21`, -34.3%; with `COC(=O)Cc1ccc(NC(=S)N2CCN(c3ccc(F)cc3)CC2)cc1`, -7.16%.
With `Cc1cc(SCC(N)=O)nc(SCC(=O)c2ccccc2)n1` the figure was -14.3%.
As to `COC(=O)C1(O)CC(C(C)C)=NN1C(=O)c1ccc(Cl)cc1` (stereo not drawn), the “inhibition” value is -22.4%.
For the compound `Cc1ccc(C(=O)NC(=S)Nc2cccc3c(C)cc(C)nc23)cc1`, the “inhibition” value is -25.1%.
On to `Cc1ccc(Nc2nnc(C3C(=O)N(C)C4(C)CC3c3cc(Br)ccc3O4)s2)cc1` (stereo not drawn), for which the “inhibition” value was 2.31%.
With `Cc1cccc(OCCSCc2nc3ccccc3[nH]2)c1` the figure was 34%; with `Cn1c(SCC(=O)N2c3ccccc3CCc3ccccc32)nnc1-c1cc2ccccc2cc1O`, 20.2%; with `O=C(Cn1nc(C(F)(F)F)c2c1CCCCC2)N1CCOCC1`, -0.36%.
The figure for `CCOC(=O)C1=CSC2=NS(=O)(=O)CCN12` is -28.4%.
With `[O-]/[N+](=C\c1ccncc1)c1ccccc1` the figure was -18.9%; with `Cc1c(C(=O)Nc2cccc(Cl)c2)c2ccccn2c1CCc1ccncc1`, -15.3%.
Take `COc1cc(C)ccc1OCCCOc1ccccc1Br`: the “inhibition” value was -5.6%.
Regarding `COC(=O)c1cc(C#N)c(Oc2ccccc2OC)nc1C`, the “inhibition” value was -10.3%.
The figure for `Cc1occc1C(=O)n1cnc2ccccc21` is -6.49%; for `COc1cccc2[nH]c3c(N4CCC(C)CC4)ncnc3c12` it is -17.3%.
The figure for `NC(=O)C1(NC(=O)[C@@H]2CC3(CC(c4cccc(NC(=O)[C@@H]5CCC(=O)N5)c4)=NO3)CN2C(=O)Cc2ccc(Cl)cc2)CC1` (stereo partly drawn) is -35.9%; for `Cc1ccc(/C(O)=C2\C(=O)C(=O)N(CC(C)O)C2c2cccc(F)c2)cc1` (stereo not drawn) it is -9.74%; for `CCCCOc1ccc(S(=O)(=O)NNC(=O)C2Cc3c(ccc4ccccc34)O2)cc1` (stereo not drawn) it is -7.66%.
The figure for `O=C(CN1CCCCC1)Nc1cccc(Br)c1` is 1.22%; for `Cc1ccc(S(=O)(=O)c2c(C(=O)c3ccccc3)cnc3cc4c(cc23)OCCO4)cc1` it is 4.08%.
On to `OC(COc1ccc2ccccc2c1Br)Cn1ccnc1` (stereo not drawn), for which the “inhibition” value is 19.7%.
Consider `CC(C)c1ccc(C2NC(=O)NC3=C2CCc2ccccc23)cc1` (stereo not drawn), for which the “inhibition” value is -15.2%.
Turning to `O=C(Nc1ccc(Cl)c(Cl)c1)Nc1ccccc1O`, the “inhibition” value was 18.8%.
The figure for `N/C(=N/OC(=O)c1ccccc1Cl)c1ncc([N+](=O)[O-])s1` is 27.3%.
Regarding `CC(=O)c1ccc(NC(=O)Nc2cccc(Cl)c2)cc1`, the “inhibition” value was 12.5%.
Consider `CCCCOc1ccc(NC(=O)Nc2nnc(C)s2)cc1`, for which the “inhibition” value was -12.1%.
The figure for `Cc1ccc(Oc2ccc3c(c2)C(=O)N(c2ccc(S(=O)(=O)Nc4nccs4)cc2)C3=O)cc1` is 7.08%; for `CN(C)C(CNC(=O)Nc1cccc(Cl)c1)c1cccnc1` (stereo not drawn) it is 1.17%.
The figure for `COc1ccc(N2CCN(C(=O)C3CCCO3)CC2)cc1` (stereo not drawn) is -22.8%; for `CN1C(=O)CC(P(=O)(c2ccccc2)c2ccccc2)N(C)C1=O` (stereo not drawn) it is -7.16%.
The figure for `c1ccc(OCCCN2CCCC2)cc1` is -15.8%.
With `O=C(C1CCN(C2CC(=O)N(Cc3ccccc3)C2=O)CC1)N1CCCCCC1` (stereo not drawn), the “inhibition” value was -3.78%.
With `COc1cccc(NC(=O)Cn2c(=O)n(CCCC(=O)NCc3ccco3)c(=O)c3ccccc32)c1` the figure was -20.7%; with `Nc1ccc2oc3ccccc3c2c1`, 24.6%; with `Nc1ccc2oc(=O)c3ccccc3c2c1`, 28.1%.
With `COC(=O)c1sccc1NC(=O)CSc1ccccc1NS(=O)(=O)c1ccc(Cl)cc1` the figure was 0.18%.
The figure for `Cc1ccc(N2C(=O)CC(n3ccnc3)C2=O)cc1C` (stereo not drawn) is -14.9%.
As for `CCN(CC)CCCn1c(=S)[nH]c2cc(OC)c(OC)cc2c1=O`, the “inhibition” value was -13.4%.
The figure for `CC(=O)C1=C(C)Nc2ncnn2C1c1ccccc1OCc1ccccc1` (stereo not drawn) is -13.7%; for `CCOc1ccc(-n2c(SCc3nc(-c4ccc(C)cc4)no3)nnc2-c2ccncc2)cc1` it is -19.1%.
With `O=S(=O)(Nc1ccc2c(c1)nc1n2CCN(Cc2ccccc2)C1)c1ccc(Cl)cc1` the figure was 6.97%; with `Nc1cccc(-c2nc3ccc(N)cc3s2)c1`, 5.38%; with `O=C(NCc1ccco1)c1ccc(Br)s1`, 17.5%.
With `Cn1c(=N)n(CC(=O)c2ccc(Br)s2)c2ccccc21` the figure was 28.3%.
For `O=C(Nc1cccn(Cc2c(Cl)cccc2Cl)c1=O)c1ccccc1Cl`, the “inhibition” value was -24.5%.
With `COc1ccc(C(=O)C(CO)Oc2ccccc2OC)cc1OC` (stereo not drawn) the figure was -26%; with `CCCCCCOC(=O)Sc1nc2ccccc2o1`, -11.3%.
The figure for `S=C(Nc1ccccc1)Nc1nc2ccccc2n1CCOc1ccc(Cl)cc1` is 4.16%; for `COc1ccccc1OCc1ccc(C(=O)N2CCN(C(=O)c3ccco3)CC2)cc1` it is -36.5%.
With `Clc1ccc(OCCn2cnc3ccccc32)cc1` the figure was -6.12%; with `COc1ccc(/C=C/C(=O)O)cc1COc1cccc(C)c1`, -6.94%.
Consider `Cc1cccc(OCCCSc2nc3ccc(C)cc3[nH]2)c1`, for which the “inhibition” value was -8.67%.
With `COc1ccccc1NC(=S)NNC(=O)c1c(Cl)c(C)nn1C` the figure was -25.9%.
The figure for `Cc1ccc(Nc2nc(CSc3nnc(-c4cccnc4)n3-c3ccccc3F)cs2)cc1` is -13%.
The figure for `O=C(c1cccc(S(=O)(=O)N2CCOCC2)c1)N1CCCC1` is -2.72%.
Regarding `O=C(c1ccccc1)N1CCSC1=S`, the “inhibition” value was 3.7%.
The figure for `Cn1c(-c2ccc3nc(N)sc3c2)nc2cc(N)ccc21` is 3.83%.
The figure for `Nc1ccc(Nc2ccccc2N)cc1` is 30.3%; for `Cc1cc2c(c(=O)n1C)C(Cc1ccccc1)C(C#N)=C(N)O2` (stereo not drawn) it is -10.2%.
With `O=C(CSc1nc2[nH]ncc2c(=O)[nH]1)N1CCCCC1` the figure was 7.9%; with `C=CCNC(=S)NNC(=O)c1cccn(Cc2ccc(Cl)cc2)c1=O`, 5.72%; with `COc1ccc(-c2cc(N3CCCC3)n3ncnc3n2)cc1`, 19.9%.
With `COC(=O)Cn1c(C)nc2ccccc21`, the “inhibition” value is -8.98%.
In the case of `COc1ccc(OCCSc2nnc3sc4ccccc4n23)cc1`, the “inhibition” value is -14.9%.
With `Cc1ccc(OCc2nc3ccccc3[nH]2)cc1`, the “inhibition” value was -11.2%.
With `CNc1ncc(Cc2ccccc2)s1` the figure was -8.16%.
With `CCn1c(SCc2ccc(F)cc2)nnc1C1CCN(S(=O)(=O)c2ccc(OC)cc2)CC1` the figure was -14.3%; with `O=C1CC(c2ccco2)CC(O)=C1C=Nc1cc(Cl)cc(Cl)c1` (stereo not drawn), -34.6%.
The figure for `c1csc(C2Nc3ccccc3-c3nc4ccccc4n32)c1` (stereo not drawn) is 8.7%.
Take `C=CCOc1ccc(Br)cc1/C=N/O`: the “inhibition” value is -15.1%.
In the case of `O=C(Cc1cn2ccsc2n1)Nc1ccccc1Oc1ccccc1`, the “inhibition” value was -15%.
The figure for `CCn1c2ccccc2c2cc(N)ccc21` is 27.9%.
With `CC(C)(C)c1ccc(C(=O)Nc2ccc(C=C(C#N)C#N)cc2)cc1`, the “inhibition” value was -12.7%.
In the case of `C=CCNC(=O)CC(=O)N/N=C/c1ccc(C(=O)OC)cc1`, the “inhibition” value is 12.4%.
The figure for `Cc1[nH]nc2c1C(c1cc(Br)cs1)C(C#N)=C(N)O2` (stereo not drawn) is 9.05%; for `Cc1cc(C)cc(-n2nc(C)cc2N)c1` it is -13.9%.
The figure for `N#CC(CC(=O)c1ccc(F)cc1)c1ccc2c(c1)OCO2` (stereo not drawn) is -3.09%; for `CCn1c(Cc2c(C)[nH]c3ccccc23)n[nH]c1=S` it is -6.66%; for `O=c1[nH]c2ccccc2n1C1=CCCC1` it is -20.4%.
The figure for `c1ccc2c3c([nH]c2c1)-c1[nH]ncc1CC3` is -22.3%; for `Nc1c(C(=O)NCCc2ccc(Cl)cc2)sc2ccc(S(=O)(=O)N3CCCCC3)cc12` it is 36.1%.
With `CC1N(C)c2cc(NC(=O)c3ccco3)ccc2C1(C)C` (stereo not drawn), the “inhibition” value is -27.2%.
With `CSc1cccc(NC(=O)c2ccco2)c1` the figure was -0.61%; with `Cc1oc(CC(C)C)c(CN2CCCC2)c1C(=O)O`, 4.83%; with `COc1ccc2c(c1)[nH]c1c(N3CCN(Cc4ccc5c(c4)OCO5)CC3)ncnc12`, -9.05%.
